According to the supplement of paper PMC6555819:

Legend:
Test in all cases: PBM binding z-score (relative to random genomic background probes); higher = stronger binding; sequences stand for … in GC…GCGATTGACAGCGTAGAATGAAGG
[1] = system: FXR:RXRa (NR concentration 270 nM, RXRa partner concentration 90 nM)
Summary of the method: (§1)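 Each nuclear receptor dimer, without ligand, was incubated for 1 h on custom Agilent 4×180K protein-binding microarrays. Binding was detected with antibodies against each partner (one per run), and scanned fluorescence was regression-normalized. The binding z-scores are referenced to random human genomic background probes.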

[2] = system: LXRa:RXRa (NR concentration 270 nM, RXRa partner concentration 90 nM)
Summary of the method: as §1

[3] = system: LXRa homodimer (NR concentration 270 nM)
Summary of the method: as §1

[4] = system: LXRb:RXRa (NR concentration 270 nM, RXRa partner concentration 90 nM)
Summary of the method: as §1

[5] = system: LXRb homodimer (NR concentration 270 nM)
Summary of the method: as §1

[6] = system: PPARa:RXRa (NR concentration 270 nM, RXRa partner concentration 90 nM)
Summary of the method: as §1

[7] = system: PPARg:RXRa (NR concentration 180 nM, RXRa partner concentration 90 nM)
Summary of the method: as §1

[8] = system: PPARg:RXRa 270nM:90nM, anti-RXR (NR concentration 270 nM, RXRa partner concentration 90 nM)
Summary of the method: as §1

[9] = system: PPARg:RXRa 30nM:10nM, anti-RXR (NR concentration 30 nM, RXRa partner concentration 10 nM)
Summary of the method: as §1

[10] = system: PPARg:RXRa 90nM:30nM, anti-RXR (NR concentration 90 nM, RXRa partner concentration 30 nM)
Summary of the method: as §1

| Sequence | PBM binding z-score [1] | PBM binding z-score [2] | PBM binding z-score [3] | PBM binding z-score [4] | PBM binding z-score [5] | PBM binding z-score [6] | PBM binding z-score [7] | PBM binding z-score [8] | PBM binding z-score [9] | PBM binding z-score [10] |
| --- | --- | --- | --- | --- | --- | --- | --- | --- | --- | --- |
| GGATCGAGGGCAAGTTGATAGCAGAGTTTGATGG | 0.982 | 0.317 | -0.184 | 0.122 | 0.0808 | 1.42 | 0.962 | 0.758 | 0.0505 | 0.387 |
| TCTCGGAGGACACGTAAGGTCAGAGCTCGACATC | 2.43 | 3.03 | 1.46 | 2.1 | -0.238 | 2.29 | 0.563 | 1.42 | 1.78 | 1.58 |
| TAGCCTAGGTCATTCAGGGGCCTGTATAGAAAGC | 4.5 | 3.47 | 0.422 | 2.66 | 0.91 | 3.5 | 2.01 | 2.08 | 0.363 | 1.19 |
| ATATGTAGGTTATCGGGTCTTTCAGTTTGCGCAT | 0.832 | 1.52 | 1.05 | 1.64 | 1.21 | 3.2 | 5.24 | 4.68 | 2.04 | 3.97 |
| GCTAGTTGGTCAGTAAAAGGTCACATACCGGTCG | 2.76 | 4.16 | 4.82 | 4.01 | 0.816 | 4.22 | 2.57 | 4.42 | 2.3 | 3.92 |
| GGAACGAGGGCAAGTCGATAGCAGAGTTTGATGG | 0.383 | 0.00226 | -0.566 | -0.0585 | -0.781 | 1.48 | 0.928 | 0.703 | -0.275 | 0.116 |
| TCGAGTAGCTTACCAATGGGGCATTCAGCTTTCT | -0.38 | -0.514 | -0.884 | 0.00146 | -1.08 | -0.152 | -0.423 | -0.0428 | 0.616 | 0.411 |
| TAGCCTAGGTCATGCTGGCCAGTATAGTGTCGGC | 3.83 | 3.03 | 0.0898 | 1.88 | -0.303 | 3.25 | 1.99 | 2.15 | 0.0868 | 1.11 |
| TCTTGTAGATCAATAGAGGTTAAGTAAGTGCGCT | 1.18 | 3.63 | 0.745 | 1.96 | -0.0782 | 2.03 | 0.0612 | 1.68 | 2.63 | 2.16 |
| AATATAGGGTCATCGTAGGCCAGAGTACGCACAG | 7.57 | 6.66 | 2.71 | 5 | 1.56 | 6.26 | 7.29 | 6.57 | 3.61 | 5.37 |
| CCTAGCAGGCCAATCTGGGTCACCCAAGGCTTGA | 0.68 | 1.16 | -0.385 | 0.427 | -0.863 | 3.04 | 2.45 | 2.51 | -0.13 | 1.89 |
| ACTAGCAGGTCAAGTTTGGGTCACTCAAACAAAG | 5.89 | 4.79 | 1.41 | 3.88 | 1.28 | 4.83 | 4.43 | 4.76 | 1.27 | 3.41 |
| CAAACTAGGTCAGGAAAGGTCAAAGTCGAATGAC | 6.17 | 6.74 | 6.35 | 6.12 | 1.93 | 6.08 | 8.46 | 6.82 | 4.45 | 6.88 |
| TCAAGTTGGTCACGGAGGTCACACACGACGGGTA | 3.09 | 3.76 | 2.38 | 3.17 | 0.603 | 4.18 | 3.94 | 3.95 | 3.52 | 3.47 |
| CCTACTGGGCCACGACAGGTCATTGATTCAGTGA | 0.777 | 2.99 | 1.75 | 1.48 | -0.349 | 2.68 | 2.81 | 2.84 | 0.448 | 1.68 |
| GCTTGTAGATCAAGGGTAAGAAAGACTAAGCTAA | -0.663 | -0.469 | -0.732 | -0.394 | -0.8 | 1.24 | 2.55 | 4.2 | 1.91 | 4.14 |
| CGTCCAAGGTCGTAGGAGGTCAGTGAAGACAGAT | 4.38 | 4.75 | 1.14 | 3.33 | -0.833 | 4.12 | 1.79 | 2.5 | 0.257 | 1.32 |
| CGTCCCAGGTCATAGGAGGTCAGTGAAGACAGAT | 5.9 | 6.34 | 4.26 | 5.07 | 0.872 | 4.83 | 3.87 | 4.13 | 1.16 | 2.74 |
| AGTCAAAGTTCACTAGGGAACGTAAGATTCAGCT | 5.18 | 5.47 | 2.42 | 3.27 | 0.67 | 4.19 | 6.45 | 6.13 | 3.52 | 5.22 |
| TCATATAGTTAAAAGGTGAAAGTCGGTGTGGTAA | 1.74 | 1.98 | 0.272 | 1.98 | 0.21 | 3.42 | 3.17 | 5.23 | 5.04 | 5.39 |
| CGAACTAGGTCAAGGACAGGGAATCTCCGCACGC | 3.17 | 2.12 | 0.324 | 1.32 | -0.364 | 4.52 | 7.01 | 6.26 | 3.78 | 5.95 |
| TCTTGTAGACCAATAGAGGTTAAGAAAGTGCGCT | 0.806 | 3.66 | 0.598 | 1.84 | 0.292 | 2.14 | 0.00378 | 1.69 | 2.88 | 1.93 |
| GCTGCTAGGTCAACTGATGGTCAGCAAAAGCTCG | 4.32 | 3.25 | 0.157 | 2.12 | 0.113 | 3.81 | 2.95 | 3.41 | 0.384 | 2.37 |
| TCATGTAGGTAAAGGTGAAAGTCGAACGATATGA | 1.05 | 1.11 | -0.13 | 1.23 | -0.337 | 3.46 | 4.4 | 4.72 | 4.32 | 4.81 |
| CCTATTAGTTTACCATAAGGGCAACCGAAGCTCG | 0.454 | 0.693 | 0.603 | 0.679 | 0.527 | 0.641 | 0.273 | 0.684 | 0.33 | 0.455 |
